Laboratory results from ChEMBL document CHEMBL4513216, “Probing the Open Global Health Chemical Diversity Library for Multistage-Active Starting Points for Next-Generation Antimalarials” (ACS Infect Dis, 2020).
About 8,600 (12%) of roughly 69,000 compounds showed an effect of 50% or more. The full list was thinned out, with strong results kept by preference.

Test system: Plasmodium berghei
Assay: Screen against P. berghei liver stage (PbLuc), transformed with Luciferase, at 10uM
Format: functional, HepG2
Details: tested at 10 uM

| Structure (SMILES) | INHIBITION [%] |
| --- | --- |
| Cc1nc(C)n(CC2CCCCN2Cc2ncc(C(C)(C)C)o2)n1 (centres undefined) | 31 |
| Cc1nn(C)c(C)c1C1CCCN1Cc1cn2ccsc2n1 (centres undefined) | 74 |
| O=C1CCC2(CCCN(CCc3ccccc3)C2)N1Cc1cccnc1 (centres undefined) | 23.2 |
| Cc1cc(C(=O)N2CCCN(Cc3nccn3C(C)C)CC2)no1 | -6.35 |
| c1cc(CNCC2Cn3nncc3CO2)co1 (centres undefined) | -21.7 |
| CCC(=O)N1CCOC(c2cc(Nc3nncs3)cc(C)n2)C1 (centres undefined) | 41 |
| CCn1cnnc1CNC(=O)N1CCN(C(C)C)CC1 | 21.5 |
| COc1ccc2c(c1)nc1n2[C@@H](CNCc2ccccc2)COC1 | 43.1 |
| O=C(Nc1ccccc1F)C1=NN(c2ccccc2)C(=O)CN1 | -73.1 |
| Cc1ccc(C(=O)N2CCC(O)(CN3CCc4ccccc4C3)C2)s1 (centres undefined) | 51.5 |
| Cc1cccc(C(=O)N2C[C@@H]3C(CC(=O)NC(C)C)[C@@H]3C2)n1 (some centres undefined) | -50.4 |
| OC1CCN(c2ccnc(NCCN3CCc4ccccc4C3)n2)C1 (centres undefined) | 8.38 |
| CN(Cc1ccco1)C1CCC12CCN(C(=O)c1ccco1)CC2 (centres undefined) | -77.5 |
| CN(C)CCOCC1CN(Cc2ccc(F)cc2)Cc2nnn(C)c21 (centres undefined) | 33.2 |
| Cc1c(Br)cnn1C(C)C(=O)Nc1nncs1 (centres undefined) | 39.9 |
| COCCc1noc(CN2CCc3nn(C(C)C)c(=O)cc3C2)n1 | 48.2 |
| N#Cc1cccc(CN2CCN(Cc3cscn3)CC2)c1 | 66.4 |
| CC(C)Nc1ncnc2c1CCN(C(=O)Cc1ccccn1)CC2 | 8.69 |
| O=C(NCC1CCOCC1)c1cc(-c2ccncc2)c2cnccc2n1 | 17.4 |
| O=C(CSC(F)(F)F)N1CCC2(CCCN(C3CCOCC3)C2=O)C1 (centres undefined) | -36.6 |
| O=C(NCCNc1ncccn1)N1CCCC1c1ccncc1 (centres undefined) | 11.8 |
| O=C([C@H]1C[C@H]2OCC[C@H]2N(CC2CC2)C1)N1CCCC1 | 82.2 |
| CCc1cccc(OC2CN(C(=O)[C@@H](N)[C@@H](C)O)C2)c1 | 62.4 |

| Structure (SMILES) | INHIBITION [%] |
| --- | --- |
| CC(C)C(=O)NCc1cccc(N2CCCCC2=O)c1 | 19.4 |
| c1ccc(-c2nnc3sc(CCN4CCCC4)nn23)cc1 | 54.3 |
| Cn1ccnc1NC[C@@H]1CCC[C@@H]2CN(CC3CC3)C[C@@H]21 | 76.3 |
| Cc1cccc(CN2CCC3(CC2)CN(c2cnn(C)c2)C(=O)CO3)n1 | 68.3 |
| Cc1nn(C)c(C)c1CNCc1cccnc1N1CCOCC1 | 22.5 |
| Cc1nnc(SCc2ccccn2)s1 | 44.1 |
| Cc1cc(CN2CCN(C(=O)NC(C)c3ccncc3)CC2)on1 (centres undefined) | 14.9 |
| Cc1nnsc1C(=O)NCc1cccnc1N1CCc2ccccc2C1 | 5.8 |
| Cc1ccc(C(=O)N2CCC3(CCCN(c4ncc(F)cn4)C3)C2)cn1 (centres undefined) | 36.7 |
| c1cnc(-c2nn3c(CN4CCCCC4)nnc3s2)cn1 | 6.83 |
| CCn1cc(S(=O)(=O)NCc2ccnc(-n3ccnc3)c2)cn1 | -0.85 |
| COCCN(Cc1ccoc1)S(=O)(=O)c1ccc(OC)c(Cl)c1 | 25.4 |
| O=C(c1ccc(F)c(Br)c1)N1CCCN2CCCC2C1 (centres undefined) | 59.4 |
| COc1ccc(CNCc2c(C)nc3sc(C)cn23)c(OC)c1OC | 64.6 |
| COc1ccc(CC2(CO)CCN(c3cc(N)ncn3)CC2)cc1 | 26.8 |
| CCCn1nccc1NC(=O)CN1CCCC1Cn1nc(C)nc1C (centres undefined) | -101 |
| CCN(C)CC1CCN(c2ncc(Br)cn2)C1 (centres undefined) | 26 |
| Cc1nc2c(c(C)c1CC(=O)NCc1ccc(F)cc1)c(=O)[nH]n2C | -12.1 |
| Cn1cc(CN2CCCC3(CCN(C(=O)c4cnccn4)C3)C2)cn1 (centres undefined) | 49.7 |
| Cc1cc(C(=O)N2CCCC(c3ccc(C(=O)O)cc3)C2)c(C)o1 (centres undefined) | 9.52 |
| Cc1cccnc1NCCNC(=O)c1cnc(-c2cccs2)nc1O | 14.9 |
| CC(=O)CSc1sc2c(O)cc(=O)[nH]c2c1C(N)=O | 26 |
| COc1ccc2c(c1)CN(C)C(=O)CCN2CC(O)C(C)(C)C (centres undefined) | 17.7 |

| Structure (SMILES) | INHIBITION [%] |
| --- | --- |
| CCNc1ncc(C)c(-c2cnn(C)c2)n1 | 27.6 |
| CCN1CCCCC1C(=O)N1CCN(C(=O)OC)CC1 (centres undefined) | 29.9 |
| CN1CCc2nc(C3CCCN(C(=O)CC4CCCCC4)C3)ncc2C1 (centres undefined) | 27.8 |
| CC(NC(=O)NCCOc1ccc(Cl)cc1)c1nncn1C (centres undefined) | 39.7 |
| COCC(=O)N1CCCC1c1csc(Nc2cnccn2)n1 (centres undefined) | 44.1 |
| COCCN(C)C[C@@H]1CN(C(=O)c2cccc(C(F)(F)F)c2)C[C@@H]1CO | 23.5 |
| Cc1ccc(CN2CCOC3(CCN(CC4CCOC4)CC3)C2)cc1 (centres undefined) | 36.7 |
| O=C(c1cscn1)N1CCC2(CN(Cc3ccsc3)C2)C1 | 45.2 |
| COc1cc(N2CCC3(CCN(C(=O)c4cccnc4)CC3)C2)ncn1 | -3.77 |
| CN1C[C@H]2CNC[C@@]2(C(=O)NC2CCN(c3ncccc3C#N)CC2)C1 | 36.6 |
| CN(C)CCN1C(=O)CCCC12CCCN(C(=O)c1cc[nH]n1)C2 (centres undefined) | 34.5 |
| COc1cccc(OC2CN(C(=O)c3ccnc(OC)c3)C2)c1 | 49.9 |
| CCN1CCOC(CNCc2cnc(C(C)(C)C)s2)C1 (centres undefined) | 46.5 |
| CCCOCCCNc1nccc(-c2cn(C)nc2C)n1 | -49.8 |
| Cc1ccc(-c2noc(C3CCN3C(=O)c3cc[nH]n3)n2)s1 (centres undefined) | 85 |
| Cc1cccc(Nc2cccc(C3CCCN(Cc4ncc[nH]4)C3)n2)n1 (centres undefined) | 64.1 |
| CC(C)(C)OC(=O)NC(C)(C(N)=O)c1cccc(Cl)c1 (centres undefined) | 65.6 |
| CN(C)CCOCc1ncn2c1CN(c1ncc(F)cn1)CCC2 | 23.3 |
| CC(C)N1CCCC1c1cc(CO)[nH]n1 (centres undefined) | 9.585 |
| CC(C)NC(=O)CN1CCC(c2cccc(F)c2)C1 (centres undefined) | 45.65 |
| CC(C)Cc1cc(C(=O)N2CCC(N3CCCC3)CC2)cc(O)n1 | 24.4 |
| COc1ccccc1C(N)CC(C)C (centres undefined) | 48.3 |
| Cc1ncccc1-c1cc2cccnc2n1CCCNC(=O)C(C)(C)C | 27.6 |
